The full data set covers some 7,900 targets. This sample favours those with a hit. About 0.6% of all pairs of compound and target were hits.

UniProt P18754, sequence (P18754 whole entry, looked up): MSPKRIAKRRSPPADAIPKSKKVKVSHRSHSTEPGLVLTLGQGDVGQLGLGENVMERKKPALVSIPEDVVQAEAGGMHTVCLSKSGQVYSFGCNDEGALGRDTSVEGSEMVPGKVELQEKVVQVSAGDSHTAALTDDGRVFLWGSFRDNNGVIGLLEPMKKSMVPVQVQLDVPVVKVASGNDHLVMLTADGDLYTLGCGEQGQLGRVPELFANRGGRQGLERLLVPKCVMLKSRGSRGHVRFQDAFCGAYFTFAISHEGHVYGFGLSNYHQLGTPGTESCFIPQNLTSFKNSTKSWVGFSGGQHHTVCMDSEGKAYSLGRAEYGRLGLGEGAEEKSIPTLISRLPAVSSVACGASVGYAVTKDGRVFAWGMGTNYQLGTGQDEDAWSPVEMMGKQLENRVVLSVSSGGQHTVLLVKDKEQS
UniProt Q15349, sequence (Q15349 whole entry, looked up): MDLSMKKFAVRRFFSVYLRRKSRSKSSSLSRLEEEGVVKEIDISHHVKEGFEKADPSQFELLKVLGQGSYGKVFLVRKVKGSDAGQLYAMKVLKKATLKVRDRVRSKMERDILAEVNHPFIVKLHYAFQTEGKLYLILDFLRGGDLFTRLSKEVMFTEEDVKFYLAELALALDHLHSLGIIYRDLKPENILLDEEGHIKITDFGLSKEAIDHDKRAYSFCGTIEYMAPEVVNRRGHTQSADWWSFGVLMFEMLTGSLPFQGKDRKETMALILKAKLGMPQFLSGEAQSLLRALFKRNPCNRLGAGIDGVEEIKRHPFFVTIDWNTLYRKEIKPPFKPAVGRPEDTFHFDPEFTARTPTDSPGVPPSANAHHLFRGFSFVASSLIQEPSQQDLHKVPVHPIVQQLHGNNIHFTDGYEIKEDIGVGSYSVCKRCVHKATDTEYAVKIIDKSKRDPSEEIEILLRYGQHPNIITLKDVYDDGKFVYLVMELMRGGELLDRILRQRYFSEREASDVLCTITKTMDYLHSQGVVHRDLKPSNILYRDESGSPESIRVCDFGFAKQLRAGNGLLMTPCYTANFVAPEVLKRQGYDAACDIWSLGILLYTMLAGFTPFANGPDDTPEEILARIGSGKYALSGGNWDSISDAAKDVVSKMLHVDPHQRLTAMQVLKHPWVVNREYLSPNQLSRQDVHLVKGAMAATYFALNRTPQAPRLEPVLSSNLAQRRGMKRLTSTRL
UniProt Q96EV2, sequence (Q96EV2 whole entry, looked up): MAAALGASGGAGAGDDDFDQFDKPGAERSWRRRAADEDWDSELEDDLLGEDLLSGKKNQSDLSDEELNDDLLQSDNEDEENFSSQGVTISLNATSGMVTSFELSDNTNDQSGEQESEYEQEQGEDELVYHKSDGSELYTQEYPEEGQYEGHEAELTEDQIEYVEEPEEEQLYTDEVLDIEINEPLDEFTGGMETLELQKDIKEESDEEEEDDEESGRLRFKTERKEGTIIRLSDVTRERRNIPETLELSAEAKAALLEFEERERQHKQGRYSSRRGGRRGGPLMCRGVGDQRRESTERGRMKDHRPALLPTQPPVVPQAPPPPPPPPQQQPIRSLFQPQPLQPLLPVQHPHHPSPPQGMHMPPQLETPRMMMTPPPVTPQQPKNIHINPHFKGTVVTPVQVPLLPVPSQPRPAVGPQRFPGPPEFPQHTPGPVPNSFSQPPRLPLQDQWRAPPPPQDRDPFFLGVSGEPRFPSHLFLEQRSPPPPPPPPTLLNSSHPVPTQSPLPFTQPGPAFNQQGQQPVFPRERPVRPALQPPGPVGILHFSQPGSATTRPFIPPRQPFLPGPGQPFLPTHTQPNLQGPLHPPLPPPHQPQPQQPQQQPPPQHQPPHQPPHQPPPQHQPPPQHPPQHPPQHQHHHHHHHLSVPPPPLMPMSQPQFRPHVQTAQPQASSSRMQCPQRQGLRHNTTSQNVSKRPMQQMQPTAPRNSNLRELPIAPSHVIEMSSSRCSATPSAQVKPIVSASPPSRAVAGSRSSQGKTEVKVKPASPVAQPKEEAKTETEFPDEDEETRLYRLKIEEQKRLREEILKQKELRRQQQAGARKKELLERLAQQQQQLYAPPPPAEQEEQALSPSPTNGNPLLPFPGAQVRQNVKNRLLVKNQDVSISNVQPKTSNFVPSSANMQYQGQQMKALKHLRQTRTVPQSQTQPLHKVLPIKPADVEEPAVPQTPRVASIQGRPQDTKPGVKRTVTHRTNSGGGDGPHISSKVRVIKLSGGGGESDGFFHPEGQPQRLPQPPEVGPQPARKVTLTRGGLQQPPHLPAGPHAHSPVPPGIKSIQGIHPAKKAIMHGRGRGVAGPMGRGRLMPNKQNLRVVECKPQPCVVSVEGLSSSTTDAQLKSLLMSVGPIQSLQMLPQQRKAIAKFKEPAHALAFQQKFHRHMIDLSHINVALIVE
UniProt O43818, sequence (O43818 whole entry, looked up): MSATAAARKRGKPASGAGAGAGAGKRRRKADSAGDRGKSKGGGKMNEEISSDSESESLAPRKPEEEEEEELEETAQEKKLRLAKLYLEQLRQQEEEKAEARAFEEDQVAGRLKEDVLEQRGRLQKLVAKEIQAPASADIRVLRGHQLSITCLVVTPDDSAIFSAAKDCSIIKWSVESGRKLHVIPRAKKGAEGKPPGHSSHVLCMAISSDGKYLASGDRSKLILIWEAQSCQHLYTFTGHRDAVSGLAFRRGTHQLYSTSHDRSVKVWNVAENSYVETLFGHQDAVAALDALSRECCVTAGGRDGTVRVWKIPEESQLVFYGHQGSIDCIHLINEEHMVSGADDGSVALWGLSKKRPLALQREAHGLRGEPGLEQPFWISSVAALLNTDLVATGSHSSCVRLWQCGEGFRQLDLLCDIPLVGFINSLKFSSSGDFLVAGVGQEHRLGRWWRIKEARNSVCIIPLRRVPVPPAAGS
UniProt O00584, sequence (O00584 whole entry, looked up): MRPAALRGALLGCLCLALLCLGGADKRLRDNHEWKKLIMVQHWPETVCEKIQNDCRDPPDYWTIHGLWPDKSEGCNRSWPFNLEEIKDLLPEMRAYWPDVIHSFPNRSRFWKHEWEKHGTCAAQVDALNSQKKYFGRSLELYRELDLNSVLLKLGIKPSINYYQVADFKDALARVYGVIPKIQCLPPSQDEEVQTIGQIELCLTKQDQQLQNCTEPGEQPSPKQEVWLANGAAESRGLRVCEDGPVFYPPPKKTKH
UniProt Q5RL73, sequence (Q5RL73 whole entry, looked up): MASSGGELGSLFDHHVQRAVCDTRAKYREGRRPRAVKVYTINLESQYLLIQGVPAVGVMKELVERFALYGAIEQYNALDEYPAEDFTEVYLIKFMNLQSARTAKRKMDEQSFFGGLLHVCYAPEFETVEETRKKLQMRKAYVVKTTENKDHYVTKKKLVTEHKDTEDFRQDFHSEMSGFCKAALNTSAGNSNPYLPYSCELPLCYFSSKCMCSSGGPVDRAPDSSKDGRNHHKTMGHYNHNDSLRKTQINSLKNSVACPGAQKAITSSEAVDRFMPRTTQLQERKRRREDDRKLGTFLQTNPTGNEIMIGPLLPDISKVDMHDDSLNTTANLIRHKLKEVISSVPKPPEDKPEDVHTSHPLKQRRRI
UniProt Q7L4I2, sequence (Q7L4I2 whole entry, looked up): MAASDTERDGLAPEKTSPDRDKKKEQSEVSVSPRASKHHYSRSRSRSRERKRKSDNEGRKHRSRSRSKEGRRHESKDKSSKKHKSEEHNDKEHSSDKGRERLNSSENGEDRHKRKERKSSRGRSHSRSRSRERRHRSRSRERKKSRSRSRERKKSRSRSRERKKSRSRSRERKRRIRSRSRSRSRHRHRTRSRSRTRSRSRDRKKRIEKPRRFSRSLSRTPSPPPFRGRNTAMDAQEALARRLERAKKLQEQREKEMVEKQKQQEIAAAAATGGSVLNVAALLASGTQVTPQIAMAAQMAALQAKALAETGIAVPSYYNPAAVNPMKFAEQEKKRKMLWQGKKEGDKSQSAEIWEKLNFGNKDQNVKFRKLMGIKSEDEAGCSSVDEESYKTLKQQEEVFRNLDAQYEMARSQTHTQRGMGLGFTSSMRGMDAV
UniProt Q8IZE3, sequence (Q8IZE3 whole entry, looked up): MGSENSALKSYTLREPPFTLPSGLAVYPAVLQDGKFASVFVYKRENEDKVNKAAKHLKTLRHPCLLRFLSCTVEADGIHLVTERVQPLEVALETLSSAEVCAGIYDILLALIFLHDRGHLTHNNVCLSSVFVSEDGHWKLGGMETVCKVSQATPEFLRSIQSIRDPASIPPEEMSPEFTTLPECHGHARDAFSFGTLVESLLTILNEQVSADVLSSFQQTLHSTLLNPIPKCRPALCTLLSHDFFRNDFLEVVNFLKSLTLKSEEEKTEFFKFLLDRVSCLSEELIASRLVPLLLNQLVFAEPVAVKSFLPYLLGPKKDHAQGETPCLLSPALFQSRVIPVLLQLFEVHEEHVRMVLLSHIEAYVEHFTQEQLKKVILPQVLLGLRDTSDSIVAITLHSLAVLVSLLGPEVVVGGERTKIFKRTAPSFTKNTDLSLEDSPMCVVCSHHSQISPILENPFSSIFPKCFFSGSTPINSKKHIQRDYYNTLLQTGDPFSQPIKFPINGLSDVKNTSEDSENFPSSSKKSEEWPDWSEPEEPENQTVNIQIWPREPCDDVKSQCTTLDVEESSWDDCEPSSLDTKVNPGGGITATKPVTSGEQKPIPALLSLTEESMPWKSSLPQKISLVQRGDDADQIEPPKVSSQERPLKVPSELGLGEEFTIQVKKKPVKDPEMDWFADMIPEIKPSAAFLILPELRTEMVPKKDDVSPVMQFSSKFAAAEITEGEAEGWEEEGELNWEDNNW
UniProt Q5VZM2, sequence (Q5VZM2 whole entry, looked up): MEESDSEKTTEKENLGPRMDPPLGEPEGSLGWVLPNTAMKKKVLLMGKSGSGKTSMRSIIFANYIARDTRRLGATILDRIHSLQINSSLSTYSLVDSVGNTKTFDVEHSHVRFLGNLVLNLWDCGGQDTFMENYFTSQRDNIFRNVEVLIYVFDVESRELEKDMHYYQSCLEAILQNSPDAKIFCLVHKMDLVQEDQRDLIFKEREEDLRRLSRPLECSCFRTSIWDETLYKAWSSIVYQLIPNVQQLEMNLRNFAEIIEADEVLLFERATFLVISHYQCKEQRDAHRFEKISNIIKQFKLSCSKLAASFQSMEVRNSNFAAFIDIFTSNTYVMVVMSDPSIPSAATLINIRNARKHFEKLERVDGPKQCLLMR

Compound in one test: C1=CC(=C(C=C1Cl)C2=NC3=NC=CN=C3C(=N2)NC4=CC=NC=C4)F
The test can be described thus: log2 fold change, soluble protein after heating vs DMSO (PISA); higher = thermal stabilisation; K562 cells, 10 uM, 30 min; active = over 0.2 and 3.5 SD of the protein, either way, in both replicates (recomputed). The essentials:
(§1)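 Soluble protein was quantified by TMTpro 16plex LC-MS/MS after channel sums were equalised. It was obtained as the supernatant after 21,000xg for 90 min from pooled aliquots of K562 cells (2×10^6 cells/mL, 10 μM compound, 30 min) heated for 3 min across 48°C-58°C and extracted in PBS with 0.5% NP-40 at 4°C. Thermal stability values are relative to control samples and come from duplicates. They are given as log2 fold changes.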
RPS3 (UniProt P23396): the log2 fold change was -0.224 (inactive).
For the target SDHC (UniProt Q99643), the log2 fold change was -0.015 (inactive).
Regarding REL (UniProt Q04864), the log2 fold change was -0.007 (inactive).
Take SERINC1 (UniProt Q9NRX5): the log2 fold change was -0.006 (inactive).
As to RPS9 (UniProt P46781), the log2 fold change is -0.384 (inactive).
Take RPS27A (UniProt P62979): the log2 fold change was -0.207 (inactive).
For the target RPS18 (UniProt P62269), the log2 fold change is -0.211 (inactive).
In the case of RBM33 (UniProt Q96EV2), the log2 fold change was -0.022 (inactive).
Consider SEC23IP (UniProt Q9Y6Y8), for which the log2 fold change is -0.013 (inactive).
For RRAGB (UniProt Q5VZM2), the log2 fold change is 0.004 (inactive).
As to RPS16 (UniProt P62249), the log2 fold change was -0.258 (inactive).
On to RPS4X (UniProt P62701), for which the log2 fold change was -0.37 (inactive).
RABGGTA (UniProt Q92696): the log2 fold change was 0.065 (inactive).
Take RSL1D1 (UniProt O76021): the log2 fold change was -0.504 (inactive).
For the target ROR2 (UniProt Q01974), the log2 fold change is 0.01 (inactive).
As for SEC16A isoform 5 (UniProt O15027), the log2 fold change was -0.064 (inactive).
On to RETSAT (UniProt Q6NUM9), for which the log2 fold change is 0.132 (inactive).
With RAB5C isoform 2 (UniProt P51148), the log2 fold change is 0.066 (inactive).
As for RSF1 (UniProt Q96T23), the log2 fold change is 0.031 (inactive).
As for SCAMP2 (UniProt H3BUB6), the log2 fold change is -0.143 (inactive).
In the case of RSRC2 (UniProt Q7L4I2), the log2 fold change was -0.009 (inactive).
The same measure, in the same setting: as for RAB5IF isoform 5 (UniProt Q9BUV8), the figure is 0.098 (inactive); as for RGS10 (UniProt O43665), 0.076 (inactive); as for ROCK1 (UniProt Q13464), 0.042 (inactive).
As for SCYL3 isoform 2 (UniProt Q8IZE3), the log2 fold change is 0.07 (inactive).
The same measure, in the same setting: in the case of SCAF11 (UniProt Q99590) it was -0.16 (inactive); in that of RCC1 isoform 2 (UniProt P18754), 0.11 (inactive); in that of RPS6KA2 isoform 2 (UniProt Q15349), -0.068 (inactive).
For RNASET2 (UniProt O00584), the log2 fold change was -0.006 (inactive).
The same measure, in the same setting: in the case of RBM48 isoform 2 (UniProt Q5RL73) it was -0.065 (inactive); in that of RPS3A (UniProt P61247), -0.232 (inactive).
As for RRP9 (UniProt O43818), the log2 fold change is -0.099 (inactive).
Take SASH1 (UniProt O94885): the log2 fold change is 0.145 (inactive).
For the target RIPK1 (UniProt Q13546), the log2 fold change is -0.028 (inactive).

Compound in a further test: C1=CC(=CC=C1C2=NC3=C(N2)C=C(C=C3)C(=O)N)OC4=CC=C(C=C4)Cl
The description is as above. The essentials:
as §1
For the target RPS3 (UniProt P23396), the log2 fold change was 0.061 (inactive).
In the case of SDHC (UniProt Q99643), the log2 fold change is 0.033 (inactive).
Turning to REL (UniProt Q04864), the log2 fold change is 0.003 (inactive).
As to SERINC1 (UniProt Q9NRX5), the log2 fold change is 0.096 (inactive).
Turning to RPS9 (UniProt P46781), the log2 fold change is 0.024 (inactive).
Take RPS27A (UniProt P62979): the log2 fold change is 0.016 (inactive).
As to RPS18 (UniProt P62269), the log2 fold change was 0.039 (inactive).
As to RBM33 (UniProt Q96EV2), the log2 fold change is -0.011 (inactive).
As to SEC23IP (UniProt Q9Y6Y8), the log2 fold change was -0.037 (inactive).
With RRAGB (UniProt Q5VZM2), the log2 fold change was 0.023 (inactive).
For the target RPS16 (UniProt P62249), the log2 fold change was 0.049 (inactive).
Same read-out and setting: as for RPS4X (UniProt P62701), the figure is 0.054 (inactive); as for RABGGTA (UniProt Q92696), 0.001 (inactive); as for RSL1D1 (UniProt O76021), 0.073 (inactive).
For ROR2 (UniProt Q01974), the log2 fold change was 0.023 (inactive).
Same read-out and setting: in the case of SEC16A isoform 5 (UniProt O15027) it was 0.015 (inactive); in that of RETSAT (UniProt Q6NUM9), 0.502 (active).
Still for that read-out and setting: as for RAB5C isoform 2 (UniProt P51148), the figure is 0.015 (inactive); as for RSF1 (UniProt Q96T23), 0.126 (inactive); as for SCAMP2 (UniProt H3BUB6), 0.039 (inactive).
Regarding RSRC2 (UniProt Q7L4I2), the log2 fold change is -0.012 (inactive).
Still for that read-out and setting: in the case of RAB5IF isoform 5 (UniProt Q9BUV8) it was 0.055 (inactive).
On the same count and under the same terms, as for RGS10 (UniProt O43665), the figure is 0.009 (inactive); as for ROCK1 (UniProt Q13464), -0.007 (inactive); as for SCYL3 isoform 2 (UniProt Q8IZE3), -0.05 (inactive).
Take SCAF11 (UniProt Q99590): the log2 fold change is 0.03 (inactive).
Still for that read-out and setting: as for RCC1 isoform 2 (UniProt P18754), the figure is 0.03 (inactive).
In the case of RPS6KA2 isoform 2 (UniProt Q15349), the log2 fold change is 0.075 (inactive).
For the target RNASET2 (UniProt O00584), the log2 fold change was 0.002 (inactive).
As for RBM48 isoform 2 (UniProt Q5RL73), the log2 fold change was -0.026 (inactive).
As for RPS3A (UniProt P61247), the log2 fold change was 0.062 (inactive).
As to RRP9 (UniProt O43818), the log2 fold change was -0.004 (inactive).
Regarding SASH1 (UniProt O94885), the log2 fold change was -0.01 (inactive).
On to RIPK1 (UniProt Q13546), for which the log2 fold change was 0 (inactive).

Values taken from the supplement of paper PMC10849652.
